Assay results as given in PubChem BioAssay (NCI).
About 83,000 compounds went through this panel and 20% of them were active in at least one assay; those are over-represented in the sample as a whole.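 Growth was measured after 48 h exposure to one concentration of compound in 96-well plates. Values under 10 count as active.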 Active and inactive are the calls of the source.

What follows are compounds tested on HL-60(TB) leukemia (assay: NCI-60 one-dose screen, 48 h (100 = growth as untreated, 0 = no growth, -100 = all killed)). Conditions: 10 µM unless noted.

Structure (SMILES) | growth
C=C1C(=O)O[C@H]2[C@H]1CC/C(CNC(=O)/C=C/c1ccccc1F)=C\CC[C@@]1(C)O[C@@H]21 | -31.9% (active)
COc1cc2nc(-c3ccc(C(F)(F)F)cc3)cc(OCCCN3CCCC3)c2cc1OC | 36.9% (inactive)
Cc1ccc2c(Cn3cc(CSc4nc5ccccc5o4)nn3)cc(=O)oc2c1 | 109% (inactive)
CCOc1ccc(C(=O)NCC(C)C)cc1 | 94.9% (inactive)
COc1ccc(Cn2cc(Cn3cc(C=C4C(=O)NC(=O)NC4=O)c4ccccc43)nn2)cc1 | 82.6% (inactive)
COc1cc(/C=C/C(=O)c2ccc(Nc3nc(NCCO)nc(N4CCOCC4)n3)cc2)cc(OC)c1OC | -28.6% (active)
CCC(O)(C(c1ccccc1)c1ccccn1)C(c1ccccc1)c1ccccn1 (stereo not given) | 79% (inactive)
COc1ccc(-c2ccc(=O)oc2-c2cc(OC)c(OC)c(OC)c2)cc1O | -55.6% (active)
CCCCCCCCNC(=O)C(C)C | 99.7% (inactive)
O=[N+]([O-])c1ccc(N=Nc2ccc(O)cc2O)cc1 | 32.5% (inactive)
O=C(O)c1cc([N+](=O)[O-])ccc1Oc1ccccc1 | 88.6% (inactive)
COc1ccc2occ(C3=C(c4c[nH]c5ccccc45)C(=O)NC3=O)c2c1 | 20.8% (inactive)
CCCCCCCCCCCCCCn1cc(C2=C(c3coc4ccc(OC)cc34)C(=O)NC2=O)c2ccccc21 | 129% (inactive)
OC(c1ccc(F)c(C(F)(F)F)c1)c1cnccc1NC1CCCCC1 (stereo not given) | 30.9% (inactive)
CC(C)OC(=O)[C@H](C)N[P@@](=O)(OC[C@@]1(C)O[C@@H](n2cc(F)c(N)nc2=O)C[C@@H]1O[P@](=O)(N[C@@H](C)C(=O)OC(C)C)Oc1ccccc1)Oc1ccccc1 | 95.5% (inactive)
COc1cccc2nc(Nc3cccc(NC(=O)c4ccc(N5CCN(C)CC5)c(C(F)(F)F)c4)c3)ccc12 | 37.6% (inactive)
COc1cc2c3c(n(C4CCN(C)CC4)c(=O)c2cc1OC)-c1cc2c(cc1C3=O)OCO2 | 95% (inactive)
COc1ccc(-n2c(=O)c3ccccc3n(Cc3ccc(C(=O)NO)cc3)c2=O)cc1 | -4.17% (active)
O=C(NC(CSSCC(NC(=O)OCc1ccccc1)C(=O)O)C(=O)O)OCc1ccccc1 (stereo not given) | 14.3% (inactive)
COC(=O)[C@H](C)NC(=O)NC(=O)NC(=O)CI | -51% (active)

Structure (SMILES) | growth
COC(=O)c1[nH]nc(OC)c1C1(C(C#N)c2nc3ccccc3s2)CCCc2ccccc21 (stereo not given) | 79.8% (inactive)
O[C@@H]1CO[C@H]2[C@@H]1OC[C@@H]2O | 98% (inactive)
N#Cc1cnn(C(=O)c2nn(-c3ccc(Cl)cc3)cc2O)c1N | -50.1% (active)
CC(C)(C)c1ccc2oc(=O)n(SC(Cl)(Cl)Cl)c2c1 | 70.2% (inactive)
COc1cccc(Nc2nc(SC)nc(-c3cccc([N+](=O)[O-])c3)c2C#N)c1 | 112% (inactive)
CC/C(Cc1ccccc1)=C(/c1ccc(O)cc1)c1ccc(OCCN2CCCC2)cc1 | -56.9% (active)
O=C(CCCCCn1c2ccccc2c2c3c(c4c5ccccc5[nH]c4c21)C(=O)N(O)C3=O)N1CCOCC1 | 44.6% (inactive)
Oc1[nH]c2ccc(Cl)cc2c1/C=c1/ccc2c(c1)N=C(c1ccc(F)cc1)N=2 | 51.5% (inactive)
COc1cc(N2C(=O)C=CC2=O)ccc1N1C(=O)C=CC1=O | 82.9% (inactive)
O=C(Cc1ccccc1)c1ccc(O)c(Cl)c1 | -21.1% (active)
CCOc1ccc(NC(=O)c2ccoc2COc2ccccc2)cc1 | 100% (inactive)
Cc1ccc(N=Nc2c(N)nc(N)[nH]c2=O)cc1C | 97.3% (inactive)
O=C1OC(N(Cc2ccc(Cl)cc2)c2ccccc2)c2ccccc21 (stereo not given) | 93.8% (inactive)
CC(=O)Nc1cc2c3c(cccc3c1)-c1ccccc1-2 | 0.506% (active)
c1c2c(cc3c1OCO3)Cc1cc3c(cc1Cc1cc4c(cc1C2)OCO4)OCO3 | 116% (inactive)
CC1(C)CC[C@]2(CO)CC[C@]3(C)[C@H](CC[C@@H]4[C@@]5(C)CC[C@H](O)C(C)(C)[C@@H]5CC[C@]43C)[C@H]2[C@H]1O | 117% (inactive)
O=C1NN(c2ccccc2)C(c2cccnc2)=N/C1=C\c1cccnc1 | 104% (inactive)
Cc1cc(C)cc(Nc2nccc(-c3c(-c4ccc(F)cc4)ncn3C3CCNCC3)n2)c1 | -58.9% (active)
Cc1ccc2c(c1)O/C(=C\c1cccc(OCC(=O)c3ccccc3)c1)C2=O | 12.1% (inactive)
O=C1Nc2ccccc2/C1=C/c1cn(CCCn2c3ccccc3c(=O)c3ccccc32)c2ccccc12 | 84% (inactive)
